# PubChem BioAssay
# Experiment: small molecules captured by biotinylated probe aFSTL3 – biochemical, small-molecule microarray, fluorescence 635/667, stem cell growth factor project, primary screen (AID 1064);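 further: measures binding of the biotinylated anti-FSTL3 antibody to printed compounds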
# Conditions: higher = more signal
row,Structure (SMILES),composite z-score
1,COc1cccc([C@H]2Oc3ccc(OC)cc3C(=NO[C@H](C)c3cn([C@H](CO)Cc4ccccc4)nn3)[C@@H]2O)c1,-0.129
2,COc1ccc(COC(=O)NN=C2C[C@@H](O)[C@@H](O)[C@@H]3[C@@H]4C(=O)N(c5cccc(Oc6ccccc6)c5)C(=O)[C@@H]4CC[C@@H]23)cc1,0.809
3,CO[C@@H]1COC(=O)CC=C[C@H](C)[C@H](OC)COC(=O)[C@H](C)NC(=O)CC=C[C@H]1C,-0.729
4,O=C1C[C@@H](O)[C@@H](O)[C@@H]2[C@@H]3C(=O)N(C[C@@H]4CCCO4)C(=O)[C@@H]3CC[C@H]12,-0.469
5,COC(=O)[C@@H]1CC[C@@H](C)[C@H](c2ccc(Br)cc2)N1,-0.364
6,COC(=O)[C@@H]1CC[C@H](C)[C@@H](c2ccc(C)cc2)N1C(=O)c1ccc(C=NO[C@H](C)c2cn([C@@H]3COC[C@H]3O)nn2)cc1,-0.591
7,Cn1c(=O)n2n(c1=O)[C@H]1[C@H](O)[C@@H]3O[C@@H]3C(=NOCc3ccccc3)[C@H]1CC2,-0.266
8,CCOC(=O)NN=C1C[C@@H](O)[C@@H](O)[C@@H]2[C@@H]3C(=O)N(c4cccc(Oc5ccccc5)c4)C(=O)[C@@H]3CC[C@@H]12,-0.216
9,COC(=O)[C@H](C)NC(=O)CCC1CC(OC(=O)NCc2cccc3ccccc23)CC2(CCCC(COC(=O)NCC(c3ccccc3)c3ccccc3)O2)O1 (stereo partly specified),-0.766
10,Cc1ccc(S(=O)(=O)n2c3ccccc3c3nnc(C(=O)c4ccccc4)nc32)cc1,-0.474
11,COC(=O)C=CCCc1coc(C=CCNC(=O)OC)n1,-0.0195
12,CON=C1[C@H]2CCn3c(=O)n(-c4ccccc4)c(=O)n3[C@H]2[C@H](O)[C@@H]2O[C@H]12,-0.39
13,CC(C)=CCCC(C)=CCON=C1C[C@@H](O)[C@@H](O)[C@@H]2[C@@H]3C(=O)N(C4CCCCC4)C(=O)[C@@H]3CC[C@@H]12,1.18
14,O=C1[C@H]2[C@H]3[C@H](O)[C@H](O)CC(=NOC[C@@H](O)COCc4ccco4)[C@H]3CC[C@H]2C(=O)N1C[C@@H]1CCCO1,-0.634
15,O=C(NN=C1C[C@@H](O)[C@@H](O)[C@@H]2[C@@H]3C(=O)N(C[C@@H]4CCCO4)C(=O)[C@@H]3CC[C@@H]12)OCc1ccccc1,-0.51
16,COc1ccc(C#C[C@@H]2C=C[C@H](OC(C)=O)[C@@H](COC(C)=O)O2)cc1,-0.068
17,CC(C)CON=C1C[C@@H](O)[C@@H](O)[C@@H]2[C@@H]3C(=O)N(c4cccc(Oc5ccccc5)c4)C(=O)[C@@H]3CC[C@@H]12,-0.509
18,CCOC(=O)[C@H](CC(C)C)NC(=O)CCC1CC(OC(=O)NCc2cccc3ccccc23)CC2(CCCC(COC(=O)NCc3cccc(C(F)(F)F)c3)O2)O1 (stereo partly specified),-0.5
19,C#CCCCON=C1C[C@@H](O)[C@@H](O)[C@@H]2[C@@H]3C(=O)N(Cc4ccccc4)C(=O)[C@@H]3CC[C@@H]12,-0.19
20,COc1ccc(O[C@H]2C=C[C@@H](c3ccccc3)O[C@@H]2CON=CC[C@@H]2C=C[C@H](OC(C)=O)[C@@H](COC(C)=O)O2)cc1,-0.142
21,CC(C)(C)N1C(=O)[C@H]2[C@H]3[C@H](O)[C@H](O)CC(=O)[C@H]3CC[C@H]2C1=O,-0.635
22,Cc1cc2c(nc1C)CCCCN2CC(C)ON=C[C@@H](C)[C@H](OCc1ccccc1)C(C)C (stereo partly specified),-0.0674
23,C#CCCCON=C1C[C@@H](O)[C@@H](O)[C@@H]2[C@@H]3C(=O)N(CCC(=O)OCC)C(=O)[C@@H]3CC[C@H]12,-0.467
24,CCOC(=O)[C@H](CC(C)C)NC(=O)CCC1CC(OC(=O)NCc2cccc3ccccc23)CC2(CCCC(COC(=O)NCCOC)O2)O1 (stereo partly specified),-0.56
25,COc1ccc(COC(=O)NN=C2C[C@@H](O)[C@@H](O)[C@@H]3[C@@H]4C(=O)N(c5ccc(F)cc5F)C(=O)[C@@H]4CC[C@H]23)cc1,1.64

# Experiment: binders from COS7 lysate, DM2A8 probe, primary screen, torsin A project, cell lysate, small-molecule microarray, fluorescence 635/667 (AID 1065)
# Conditions: higher = more signal, COS7 lysate expressing mutant human TOR1A
row,Structure (SMILES),composite z-score
1,CC(C)=NO[C@H](C)c1cn([C@H](CO)Cc2ccccc2)nn1,0.364
2,CCOC(=O)[C@H](CC(C)C)NC(=O)CCC1CC(OC(=O)NCc2cccc3ccccc23)CC2(CCCC(COC(=O)NCCOc3ccccc3)O2)O1 (stereo partly specified),0.374
3,O=C1C[C@@H](O)[C@@H](O)[C@@H]2[C@@H]3C(=O)N(C[C@@H]4CCCO4)C(=O)[C@@H]3CC[C@@H]12,0.203
4,CCOC(=O)[C@H](CC(C)C)NC(=O)CCC1CC(OC(=O)NCc2cccc3ccccc23)CC2(CCCC(COC(=O)NCCc3ccc(Cl)cc3)O2)O1 (stereo partly specified),-0.19
5,CO[C@H]1COC(=O)CC=C[C@@H](C)[C@H](NS(=O)(=O)c2ccc(C)cc2)COC(=O)CCC[C@@H]1C,0.906
6,CO[C@H]1COC(=O)[C@H](C)NC(=O)CC=C[C@@H](C)[C@H](OC)COC(=O)[C@@H](OCc2ccccc2)C=C[C@@H]1C,0.996
7,CCCNC(=O)OC[C@H]1O[C@H](CCON=C(C)CCN2CCCc3nc(C)c(C)cc32)C=C[C@@H]1Oc1ccc(OC)cc1,-0.0773
8,C#CCCCON=C1C[C@@H](O)[C@@H](O)[C@@H]2[C@@H]3C(=O)N(CC)C(=O)[C@@H]3CC[C@@H]12,0.278
9,COC(=O)[C@H](C)NC(=O)CCC1CC(OC(=O)NCc2ccc3c(c2)OCO3)CC2(CCCC(COC(=O)NCC3CCCCC3)O2)O1 (stereo partly specified),0.0369
10,CO[C@H]1COC(=O)CC=C[C@@H](C)[C@H](OC)COC(=O)[C@@H]2CCCN2C(=O)CC=C[C@@H]1C,2.11
11,CON=C[C@@H](NS(=O)(=O)c1ccc(C)cc1)[C@H](C)C=CCC(=O)OC,0.0827
12,COc1cccc([C@H]2Oc3ccc(OC)cc3C(=NO[C@H](C)c3cn([C@H](CO)Cc4ccccc4)nn3)[C@@H]2O)c1,-0.0315
13,COc1ccc(COC(=O)NN=C2C[C@@H](O)[C@@H](O)[C@@H]3[C@@H]4C(=O)N(c5cccc(Oc6ccccc6)c5)C(=O)[C@@H]4CC[C@@H]23)cc1,-0.107
14,CO[C@@H]1COC(=O)CC=C[C@H](C)[C@H](OC)COC(=O)[C@H](C)NC(=O)CC=C[C@H]1C,1.42
15,O=C1C[C@@H](O)[C@@H](O)[C@@H]2[C@@H]3C(=O)N(C[C@@H]4CCCO4)C(=O)[C@@H]3CC[C@H]12,0.207
16,COC(=O)[C@@H]1CC[C@@H](C)[C@H](c2ccc(Br)cc2)N1,-0.0471
17,COC(=O)[C@@H]1CC[C@H](C)[C@@H](c2ccc(C)cc2)N1C(=O)c1ccc(C=NO[C@H](C)c2cn([C@@H]3COC[C@H]3O)nn2)cc1,-0.314
18,Cn1c(=O)n2n(c1=O)[C@H]1[C@H](O)[C@@H]3O[C@@H]3C(=NOCc3ccccc3)[C@H]1CC2,0.125

row,Structure (SMILES),composite z-score
1,CCOC(=O)NN=C1C[C@@H](O)[C@@H](O)[C@@H]2[C@@H]3C(=O)N(c4cccc(Oc5ccccc5)c4)C(=O)[C@@H]3CC[C@@H]12,1.21
2,COC(=O)[C@H](C)NC(=O)CCC1CC(OC(=O)NCc2cccc3ccccc23)CC2(CCCC(COC(=O)NCC(c3ccccc3)c3ccccc3)O2)O1 (stereo partly specified),0.233
3,Cc1ccc(S(=O)(=O)n2c3ccccc3c3nnc(C(=O)c4ccccc4)nc32)cc1,0.338
4,COC(=O)C=CCCc1coc(C=CCNC(=O)OC)n1,0.924
5,CON=C1[C@H]2CCn3c(=O)n(-c4ccccc4)c(=O)n3[C@H]2[C@H](O)[C@@H]2O[C@H]12,0.135
6,CC(C)=CCCC(C)=CCON=C1C[C@@H](O)[C@@H](O)[C@@H]2[C@@H]3C(=O)N(C4CCCCC4)C(=O)[C@@H]3CC[C@@H]12,0.76
7,O=C1[C@H]2[C@H]3[C@H](O)[C@H](O)CC(=NOC[C@@H](O)COCc4ccco4)[C@H]3CC[C@H]2C(=O)N1C[C@@H]1CCCO1,1.03
8,O=C(NN=C1C[C@@H](O)[C@@H](O)[C@@H]2[C@@H]3C(=O)N(C[C@@H]4CCCO4)C(=O)[C@@H]3CC[C@@H]12)OCc1ccccc1,2.32
9,COc1ccc(C#C[C@@H]2C=C[C@H](OC(C)=O)[C@@H](COC(C)=O)O2)cc1,0.101
10,CC(C)CON=C1C[C@@H](O)[C@@H](O)[C@@H]2[C@@H]3C(=O)N(c4cccc(Oc5ccccc5)c4)C(=O)[C@@H]3CC[C@@H]12,0.14
11,CCOC(=O)[C@H](CC(C)C)NC(=O)CCC1CC(OC(=O)NCc2cccc3ccccc23)CC2(CCCC(COC(=O)NCc3cccc(C(F)(F)F)c3)O2)O1 (stereo partly specified),0.0221
12,C#CCCCON=C1C[C@@H](O)[C@@H](O)[C@@H]2[C@@H]3C(=O)N(Cc4ccccc4)C(=O)[C@@H]3CC[C@@H]12,0.421
13,COc1ccc(O[C@H]2C=C[C@@H](c3ccccc3)O[C@@H]2CON=CC[C@@H]2C=C[C@H](OC(C)=O)[C@@H](COC(C)=O)O2)cc1,0.0191
14,CC(C)(C)N1C(=O)[C@H]2[C@H]3[C@H](O)[C@H](O)CC(=O)[C@H]3CC[C@H]2C1=O,1.21
15,Cc1cc2c(nc1C)CCCCN2CC(C)ON=C[C@@H](C)[C@H](OCc1ccccc1)C(C)C (stereo partly specified),-0.777
16,C#CCCCON=C1C[C@@H](O)[C@@H](O)[C@@H]2[C@@H]3C(=O)N(CCC(=O)OCC)C(=O)[C@@H]3CC[C@H]12,0.294
17,CCOC(=O)[C@H](CC(C)C)NC(=O)CCC1CC(OC(=O)NCc2cccc3ccccc23)CC2(CCCC(COC(=O)NCCOC)O2)O1 (stereo partly specified),0.071
18,COc1ccc(COC(=O)NN=C2C[C@@H](O)[C@@H](O)[C@@H]3[C@@H]4C(=O)N(c5ccc(F)cc5F)C(=O)[C@@H]4CC[C@H]23)cc1,-0.398
